Consider 48 molecules from ChEMBL document CHEMBL4808148, “HDAC6 screening dataset using tau-based substrate in an enzymatic assay yields selective inhibitors and activators” (2021).

The inhibition is the relative decrease from the control value, in per cent.

Out of some 5,600 compounds screened, about 390 (7%) showed an effect of 50% or more. This excerpt belongs to a sample that is enriched for strong results. Starred links: 1 amine or outer side, 2 acyl side, 3 side chain; linkers in the order of their positions; H or OH if unused. Positions of bridges follow the written chain, without caps; N, C: chain ends. Non-standard residues stand in square brackets, D forms with d. Residues, ends and D or L forms follow the SMILES beside them. Chains are numbered I, II in the order given. Actinocin(9to1) = Cc1c2oc3c(C)ccc(C(=O)[*:1])c3nc-2c(C(=O)[*:2])c(N)c1=O; NMeV = CN[C@H](C(=O)O)C(C)C; Sar = CNCC(=O)O

This assay deals with T1, Protein deacetylase HDAC6 (Homo sapiens) (UniProt Q9UBN7).
T1 sequence (whole entry): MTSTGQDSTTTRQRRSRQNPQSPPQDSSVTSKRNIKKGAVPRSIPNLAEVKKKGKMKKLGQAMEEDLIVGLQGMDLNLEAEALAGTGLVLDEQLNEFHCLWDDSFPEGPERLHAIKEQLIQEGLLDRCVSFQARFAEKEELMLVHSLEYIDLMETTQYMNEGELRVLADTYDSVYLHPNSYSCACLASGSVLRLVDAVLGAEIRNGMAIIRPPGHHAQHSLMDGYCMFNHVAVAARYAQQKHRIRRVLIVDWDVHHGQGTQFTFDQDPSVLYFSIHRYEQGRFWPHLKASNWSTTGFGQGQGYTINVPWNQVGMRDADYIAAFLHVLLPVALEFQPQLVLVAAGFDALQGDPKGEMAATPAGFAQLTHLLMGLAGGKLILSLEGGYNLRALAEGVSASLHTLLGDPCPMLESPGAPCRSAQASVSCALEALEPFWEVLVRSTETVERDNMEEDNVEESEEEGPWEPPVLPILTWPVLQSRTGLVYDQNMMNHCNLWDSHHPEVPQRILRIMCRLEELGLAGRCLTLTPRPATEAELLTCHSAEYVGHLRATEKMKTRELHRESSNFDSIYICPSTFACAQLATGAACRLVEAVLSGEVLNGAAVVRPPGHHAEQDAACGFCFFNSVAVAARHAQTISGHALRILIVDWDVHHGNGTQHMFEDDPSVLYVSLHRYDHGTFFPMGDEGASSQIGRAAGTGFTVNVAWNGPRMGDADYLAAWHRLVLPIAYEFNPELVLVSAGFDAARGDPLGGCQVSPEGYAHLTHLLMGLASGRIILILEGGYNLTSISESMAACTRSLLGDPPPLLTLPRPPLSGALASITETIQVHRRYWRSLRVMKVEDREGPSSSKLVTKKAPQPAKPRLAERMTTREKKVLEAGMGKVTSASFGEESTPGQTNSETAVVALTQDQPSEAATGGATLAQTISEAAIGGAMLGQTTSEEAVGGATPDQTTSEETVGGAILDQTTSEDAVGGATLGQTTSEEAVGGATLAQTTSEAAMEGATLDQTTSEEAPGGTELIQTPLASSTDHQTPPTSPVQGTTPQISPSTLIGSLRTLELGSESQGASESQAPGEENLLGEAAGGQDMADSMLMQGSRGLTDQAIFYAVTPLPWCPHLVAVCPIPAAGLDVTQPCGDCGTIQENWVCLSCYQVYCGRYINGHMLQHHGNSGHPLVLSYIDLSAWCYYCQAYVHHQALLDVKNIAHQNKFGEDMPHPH
The following applies: at 10 µM.
Take `Cc1ccc(Nc2ncc3c(n2)N(C)C(=O)N(c2cc(NC(=O)c4cccc(C(F)(F)F)c4)ccc2C)C3)cn1`: the inhibition was found to be 2.43%.

For `COC(=O)c1ccccc1-c1c2ccc(N)cc2[o+]c2cc(N)ccc12`, the inhibition came to 2.6%.

In the case of `Cc1ccc(-c2ncn(-c3ccc(Nc4nccc(-c5cccc(N6CCOCC6)c5)n4)cc3)n2)cn1`, the inhibition is 0.35%. Take `CCOC(=O)C1=CCCC[C@H]1S(=O)(=O)Nc1ccc(F)cc1Cl`: the inhibition worked out at -6.94%. As to `Cc1cc(C)c2c(c1)[C@@H](N(Cc1cc(C(F)(F)F)cc(C(F)(F)F)c1)c1nnn(C)n1)CCCN2C[C@H]1CC[C@H](C(=O)O)CC1`, the inhibition was 4.11%. Regarding `COc1ccc2[nH]c3c(-c4cccc5ccccc45)nccc3c2c1`, the inhibition was 9.67%.

For the molecule `CC(=O)OCC(=O)NCCCOc1cccc(CN2CCCCC2)c1`, the inhibition came to 14.5%.

As for `COc1ccc2cc1Oc1ccc(cc1)C[C@H]1c3c(cc4c(c3Oc3cc5c(cc3OC)CCN(C)[C@@H]5C2)OCO4)CCN1C`, the inhibition turned out to be -6.05%.

As for `CCOc1ccc(NC(C)=O)cc1`, the inhibition was -4.35%.

Regarding `CSc1ccc2c(c1)C(N1CCN(C)CC1)Cc1ccccc1S2` (stereo not drawn), the inhibition stood at 62.7%.

As to `CCN(CC)C(=O)Nc1ccc(OCC(O)CNC(C)(C)C)c(C(C)=O)c1` (stereo not drawn), the inhibition amounted to 103%. Consider `CN1CCN(c2ccc(Nc3ncc4cc(C#N)c(=O)n(C5CCCC5)c4n3)cc2)CC1`, for which the inhibition came to -8.66%. As to `Cc1ccc(O)c(/N=N/c2ccccc2)n1`, the inhibition amounted to 102%. Next, `Fc1ccc(-c2c3cccc(C(F)(F)F)c3nn2Cc2ccc(F)cc2Cl)cc1`: 2.87%; `COC1=C2C[C@@H](C)C[C@H](OC)[C@H](O)[C@@H](C)/C=C(\C)[C@H](OC(N)=O)[C@@H](OC)/C=C\C=C(/C)C(=O)NC(=CC1=O)C2=O`: 19.3%; `COc1ccc(C(=O)c2ccc(C)cc2)c(O)c1`: 50.7%. With `OCCNCCCOc1cccc(Cl)c1Cl`, the inhibition worked out at 15.6%. For `C=CCN1CCN(c2nc3ccccc3nc2C#N)CC1` the value was 32.5%.

Consider `COc1ccc(S(=O)(=O)N2c3ccc(Cl)cc3[C@](O)(c3ccccc3Cl)[C@@H]2C(=O)N2CCC[C@H]2C(N)=O)cc1OC`, for which the inhibition is -7.22%.

Regarding `O=c1cc(-c2cccc3c2Sc2ccccc2S3)oc(N2CCOCC2)c1`, the inhibition came out at 82.8%. `CNCc1ccc(C)c(NC(=O)c2ccc(Nc3nc(-c4ccccc4)c4ccccc4n3)cc2)c1`: the inhibition is -7.66%. On to `O[C@H]1[C@H](O)[C@@H](O)[C@H](O)[C@@H](O)[C@H]1O`, for which the inhibition came to 22.8%. On to `CCCCC1(COC(=O)CCC(=O)O)C(=O)N(c2ccccc2)N(c2ccccc2)C1=O`, for which the inhibition amounted to 37.6%. For the molecule `C[C@H](NC[C@H](O)CP(=O)(O)Cc1ccccc1)c1ccc(Cl)c(Cl)c1`, the inhibition was -2.08%.

With `NS(=O)(=O)c1ccc(S(=O)(=O)Nc2cccc3c(Cl)c[nH]c23)cc1`, the inhibition was -6.04%. Take `COc1ccc(/C=C\c2cc(OC)c(OC)c(OC)c2)cc1O`: the inhibition is 14.7%. On to `CC[N+](C)(CC)CCOC(=O)C(O)(c1ccccc1)C1CCCCC1` (stereo not drawn), for which the inhibition was -2.19%. For `CC(C)c1ccc2c(c1)CC[C@H]1[C@](C)(CN)CCC[C@]21C` the value was 10.1%; for `O=c1cc(N2CCOCC2)nc2c3ccccc3ccn12`, 33.6%; for `Cc1ccc(F)cc1C(=O)Nc1ccc(C(=O)N2Cc3cccn3Cc3ccccc32)c(Cl)c1`, -1.78%. For `Cc1c(C(=O)NN2CCOCC2)nn(-c2ccc(Cl)cc2Cl)c1-c1ccc(I)cc1` the value was 0.27%; for `COc1cc2c(cc1OC)-c1cc3nc4ccccc4nc3n1C(C)(C)C2`, 19.3%; for `COc1ccc2c(C)nc(Nc3nc(C)c(C)c(O)n3)nc2c1`, 20.5%. As to `O=c1c(O)c(-c2ccc(O)cc2O)oc2cc(O)cc(O)c12`, the inhibition is 92.5%.

As to `Nc1ccc(/N=N/c2ccccc2)c(N)n1`, the inhibition was determined as 102%.

Take `O=C(CCCCCCNC(=O)c1cnc(N(c2ccccc2)c2ccccc2)nc1)NO`: the inhibition is 101%. Regarding `O=C(Nc1ccc2c(O)cc(S(=O)(=O)O)cc2c1)Nc1ccc2c(O)cc(S(=O)(=O)O)cc2c1`, the inhibition came to 45.9%.

As to `CN(C)C(=O)n1nnnc1Cc1ccc(-c2ccccc2)cc1`, the inhibition was 26.8%.

Turning to `Clc1ccc2c(c1)N=C(N1CCNCC1)c1ccccc1N2`, the inhibition is 0.45%. Consider `Cc1c2oc3c(C)ccc(C(=O)N[C@@H]4C(=O)N[C@@H](C(C)C)C(=O)N5CCC[C@H]5C(=O)N(C)CC(=O)N(C)[C@@H](C(C)C)C(=O)O[C@@H]4C)c3nc-2c(C(=O)N[C@@H]2C(=O)N[C@@H](C(C)C)C(=O)N3CCC[C@H]3C(=O)N(C)CC(=O)N(C)[C@@H](C(C)C)C(=O)O[C@@H]2C)c(N)c1=O` (I: TVP[Sar][NMeV] / II: TVP[Sar][NMeV]; ester I:1-I:C, II:1-II:C; linker I:N-II:N via Actinocin(9to1)), for which the inhibition was determined as 21%. For `Cn1nnc(-c2ccc(-c3ccc(N4C[C@H](CO)OC4=O)cc3F)cn2)n1` the value was 67.9%; for `O=C(CN1C2=NCCN2c2ccccc21)c1ccc(-c2ccccc2)cc1`, 11.4%; for `Oc1cc(O)c2cc(O)c(-c3cc(O)c(O)c(O)c3)[o+]c2c1`, 38.4%. Consider `CC(=O)O[C@H]1CC[C@@]2(C)C(=CC[C@@H]3[C@@H]2CC[C@]2(C)C(c4cccnc4)=CC[C@@H]32)C1`, for which the inhibition came to 15.8%. As for `CC(=O)Oc1ccccc1C(=O)Oc1cccc(CO[N+](=O)[O-])c1`, the inhibition was determined as 48.1%. Regarding `Cn1ccc2cc3c(cc21)CCN3C(=O)Nc1cccnc1`, the inhibition stood at 100%. Next, `CC(C)(C)c1cc(C(=O)/C=C/c2ccc(C(=O)O)cc2)cc(C(C)(C)C)c1`: 35.2%; `O=c1ncn2nc(Sc3ccc(F)cc3F)ccc2c1-c1c(Cl)cccc1Cl`: 36.3%.
